Several values for one entry are separate records, joined by “and”; a condition that tells them apart may be missing. Equal values may be shown once. Records with an inconclusive call do not appear. Values without a mark were called inactive. The call rests on the fitted dose curve; in most records, active means well fitted cell-killing curve with a large enough effect; inconclusive means small, poorly fitted or top-dose-only effect, or effect the other way; inactive means flat fitted curve, though single readings scatter.
Assay: qHTS assay for cell viability of HEK293 cells (AID 743288); further: nearly all actives have a fitted effect of over 50% in size
Settings: ATP luminescence (CellTiter-Glo), 18 h, active compounds read low
Method in brief: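 Quantitative high-throughput screen: compounds were pinned onto parental HEK293 cells (2,000 per well) after a minimum 5 h settling at 37 C, incubated 18 h at 37 C, and intracellular ATP measured by luciferase luminescence.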
On the % scale 0 is the no-effect control and ±100 the full control effect.

Row | SMILES | max response
1 | CC(O)CO (stereo unspecified) | 4.22% and 2.43%
2 | O=S(=O)(O)O | 9.97% and -5.38%
3 | CC1=CCC(C(C)(C)O)CC1 (stereo unspecified) | -13.3%
4 | CC1=C(/C=C/C(C)=C/C=C/C(C)=C/CO)C(C)(C)CCC1 | -9.33% and -12.3%
5 | CC(C)=O | -4.51%
6 | O=C(O)CCC(=O)C(=O)O | 2.53%
7 | CCOc1ccc2c(c1)C(C)=CC(C)(C)N2 | -17.1% and -27.7%
8 | CC1=C2[C@@H]([C@H](C)CC[C@H]2/C=C(\C)C(=O)O)[C@H](O)C1 | -12%
9 | CCCCC(CC)COC(=O)CC(C(=O)OCC(CC)CCCC)S(=O)(=O)O (stereo unspecified) | -6.91%
10 | CCCCCCCC/C=C\CCCCCCCC(=O)O | -8.54% and -13.9%
11 | CCOC(C)=O | 2.28%
12 | CC(C)(C)NC(=O)[C@@H]1C[C@@H]2CCCC[C@@H]2CN1C[C@@H](O)[C@H](Cc1ccccc1)NC(=O)[C@H](CC(N)=O)NC(=O)c1ccc2ccccc2n1 | -26%
13 | Nc1ccn([C@H]2CS[C@@H](CO)O2)c(=O)n1 | -4.28%
14 | O=C(O)CN(CCN(CC(=O)O)CC(=O)O)CC(=O)O | -9.23% and -6.76%
15 | CC1(C)C(C=C(Cl)Cl)C1C(=O)OCc1cccc(Oc2ccccc2)c1 (stereo unspecified) | -9.26% [middle of 4 runs]
16 | CCCCCCCC(=O)O | -4.48% and -6.78%

From PubChem BioAssay (NCATS)
